From PubChem BioAssay AID1508608 (The Scripps Research Institute Molecular Screening Center, 2020)
The whole screen tested about 2,300 compounds, of which about 20 (0.9%) were called active. Shown is part of a subset that was picked to be rich in actives. A number with no mark means an inactive call.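 How the source made its calls: active means mean activation across replicates above 26.72%, the hit cutoff set for this confirmation screen; inactive means the rest.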

The molecules below were run against G-protein coupled receptor 151 (Homo sapiens) (UniProt Q8TDV0) (assay: GPR151 activators, triplicate retest, confirmation, cell-based, PathHunter beta-arrestin, luminescence, set 2 (AID 1508608;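 further: 0% = plate median of compound wells and 100% = EA reagent high control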)). Details: GPR151 PathHunter beta-arrestin cells, 90 min, at 11.2 µM, stronger effect = higher value, 100% = signal from added EA reagent.
G-protein coupled receptor 151 (Homo sapiens), sequence (Q8TDV0 whole entry, looked up): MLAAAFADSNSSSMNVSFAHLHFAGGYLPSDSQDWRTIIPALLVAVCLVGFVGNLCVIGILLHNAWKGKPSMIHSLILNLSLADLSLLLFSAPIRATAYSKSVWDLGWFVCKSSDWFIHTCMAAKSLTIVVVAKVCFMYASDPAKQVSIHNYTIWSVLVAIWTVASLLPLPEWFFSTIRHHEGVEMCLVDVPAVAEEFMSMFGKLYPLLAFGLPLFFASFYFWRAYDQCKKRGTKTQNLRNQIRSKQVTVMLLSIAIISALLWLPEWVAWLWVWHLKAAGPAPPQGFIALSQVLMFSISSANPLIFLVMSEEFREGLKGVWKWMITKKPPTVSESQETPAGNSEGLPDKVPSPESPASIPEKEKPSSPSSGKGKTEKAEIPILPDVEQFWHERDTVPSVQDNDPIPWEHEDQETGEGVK

SMILES	activation
O=c1/c(=C\c2ccccc2Cl)sc2nc3ccccc3n12	-1.37%
COc1ccc(C2C3=C(CCCC3=O)Nc3nc(SC)nn32)c(OC)c1 (stereo unspecified)	1.74%
COC(=O)c1cc(Nc2ncnc3c2cnn3-c2ccc(Cl)cc2)cc(C(=O)OC)c1	5.3%
COCCCNC(=O)c1csc2c1CCCC2	-6.29%
Cc1noc(C)c1S(=O)(=O)N1CCC(C(=O)N2CCCCC2C)CC1 (stereo unspecified)	-1.12%
CC(=O)NN1C(=O)c2ccc(Oc3ccc4c(c3)C(=O)N(NC(C)=O)C4=O)cc2C1=O	1.35%
COc1ccc(CCn2c(-c3ccc(Cl)cc3)csc2=Nc2ccc(F)cc2)cc1OC	2.13%
CCN(CC)S(=O)(=O)c1ccc(-c2csc(=Nc3ccccc3OC)n2CC)cc1	28.4% (active)
CCCCc1ccc(C(=O)N/C(=C\c2ccc(C)cc2)C(=O)Nc2ccc([N+](=O)[O-])cc2)cc1	-6.88%
Cc1ccc(Cl)cc1Nc1cc(N2CCOCC2)c2nonc2c1[N+](=O)[O-]	3.43%
O=C1NC(=O)C(=Cc2ccc(-c3ccc(O)c([N+](=O)[O-])c3)o2)C(=O)N1	-2.55%
Cc1ccc(O)c(NC(=O)COCc2cc(-c3ccc(F)cc3)on2)c1	-1.43%
COc1ccccc1C(=O)NC(C)C(c1cccs1)N1CCOCC1 (stereo unspecified)	-5.85%
COc1ccc2c(c1)N(C)/C(=c1/s/c(=c3/sc4nc5ccccc5n4c3=O)n(C)c1=O)S2	5.91%
CCc1c(C)nc2c(C(=O)NCCc3ccccc3)c[nH]n2c1=O	1.59%
COc1ccc(-n2nc3c(c2NC(=O)c2c(F)cccc2F)CS(=O)(=O)C3)cc1	-1.16%
O=[N+]([O-])c1ccc2nc(SCc3ccc(I)cc3)sc2c1	3.08%
CCC[n+]1c(/C=C2\Sc3ccccc3N2CC)ccc2ccccc21	15.4%
COc1cc(C2=N/C(=C\c3cccc(F)c3)C(=O)O2)cc(OC)c1OC	0.44%
Cc1ccc(C2=N/C(=C\c3cccc(C(F)(F)F)c3)C(=O)O2)cc1[N+](=O)[O-]	3.7%
COc1cccc(CC(=O)NCC2CC(Cc3ccc(F)cc3)=NO2)c1 (stereo unspecified)	-4.37%

SMILES	activation
CCCN(C(=O)Cc1nc(-c2ccc(OC)cc2)no1)c1ccccc1C	-0.07%
Cc1cccc(NCC(=O)N/N=C/c2ccccc2O)c1	-1.08%
O=C1C2CCCN2C(c2ccco2)N1c1ccc(F)cc1 (stereo unspecified)	2.43%
Cc1nn(-c2ccccc2)c(Cl)c1/C=N\O	1.25%
Cn1c(=O)oc2cc(S(=O)(=O)N3CCCC(C(=O)N4CCOCC4)C3)ccc21 (stereo unspecified)	11.4%
CC1=C(C(=O)NCCN2Cc3ccccc3OC(c3ccccc3F)C2)OCCO1 (stereo unspecified)	2.76%
CC1C(=O)Nc2ccc(S(=O)(=O)Nc3ccc(F)c(Cl)c3)cc2NC1=O (stereo unspecified)	4.91%
COc1ccccc1-c1nnc(C2CCN(S(=O)(=O)c3cccc(C#N)c3)CC2)o1	-0.51%
O=C(NCCCN1CCOCC1)/C(=C/c1ccc(-c2cccc(C(F)(F)F)c2)o1)NC(=O)c1ccc(Cl)cc1	23.3%
Nc1nc(NC(=O)c2ccccc2)nn1-c1ccccc1	-4.73%
CCCn1c(=O)c2c(nc3n2CC(C)CN3c2cccc(Cl)c2)n(C)c1=O (stereo unspecified)	3.55%
O=C(Nc1cc(Cl)ccc1Cl)c1ccccc1O	26.9% (active)
Cc1nnc(Nc2cccc(F)c2)[nH]c1=O	-3.86%
CCOc1ccc(NC(=O)/C(C#N)=C/c2c[nH]c3ccccc23)cc1	1.37%
Cc1cc2c(cc1S(=O)(=O)N1CCN(C3CCCCC3)CC1)OCC(=O)N2	-3.55%
COc1cccc(NC2c3ccccc3C(=O)N2c2cccnc2)c1 (stereo unspecified)	0.11%
CC[C@@H](C(=O)C(C)[C@@H](O)[C@H](C)CCc1ccc(C)c(O)c1C(=O)O)C1OC(CC)(C2CC[C@](O)(CC)[C@H](C)O2)C[C@@H]1C (stereo partly specified)	83.1% (active)
N#Cc1c(-c2ccccc2)cc(-c2cccs2)nc1SC1CCCCC1O (stereo unspecified)	4.8%
O/N=C(\C=N\O)C12CC3CC(CC(C3)C1)C2	-1.69%
COc1ccc(-c2onc(C(F)(F)F)c2-c2ccc(Cl)cc2)c(O)c1	0.9%
